Measurements taken from PubChem BioAssay AID1159580 (chemical genetic matrix, 2015).
In all, about 5,500 compounds went through this assay and about 2,000 (36%) were called active. Roughly 18% stayed inconclusive and do not appear here. No stated cut-off is given here; in the data, active means normalized growth mostly below about 0.91 (no sharp cut-off); inconclusive means no clear call, values can overlap the other calls; inactive means mostly above about 0.92. The list shows a part of the results.

Experiment: chemical genetic growth profiling, strain panel (AID 1159580);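 further: tested at 20 µM; growth read once vehicle control cultures reached saturation at 30 °C; 1 = growth at the plate median or of vehicle wells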
Details: growth OD

Measured: normalized growth

Clc1ccc(C(c2ccc(Cl)cc2)C(Cl)(Cl)Cl)cc1
inactive: S. cerevisiae deletion strains, locus YJR043C, strain POL32, stronger effect = lower value 0.996 | S. cerevisiae deletion strains, locus YJR075W, strain HOC1, stronger effect = lower value 1.01 | S. cerevisiae deletion strains, locus YKL009W, strain mrt4, stronger effect = lower value 0.992 | S. cerevisiae deletion strains, locus YKL068W, stronger effect = lower value 1.02 | S. cerevisiae deletion strains, locus YKL085W, strain MDH1 (second series), stronger effect = lower value 1.01 | S. cerevisiae deletion strains, locus YKL085W, strain MDH1, stronger effect = lower value 1.01 | S. cerevisiae deletion strains, locus YKL160W, strain elf1, stronger effect = lower value 1.01 | S. cerevisiae deletion strains, locus YKL190W, strain CNB1, stronger effect = lower value 0.996 | S. cerevisiae deletion strains, locus YKR001C, strain vps1, stronger effect = lower value 0.997 | S. cerevisiae deletion strains, locus YKR026C, strain gcn3, stronger effect = lower value 1.01 | S. cerevisiae deletion strains, locus YKR091W, strain srl3, stronger effect = lower value 1 | S. cerevisiae deletion strains, locus YLL001W, strain dnm1, stronger effect = lower value 1.02 | S. cerevisiae deletion strains, locus YLL026W, stronger effect = lower value 1.01 | S. cerevisiae deletion strains, locus YLL041C, strain sdh2, stronger effect = lower value 1.01 | S. cerevisiae deletion strains, locus YLR027C, strain aat2, stronger effect = lower value 1.01 | S. cerevisiae deletion strains, locus YLR039C, strain RIC1, stronger effect = lower value 1.05 | S. cerevisiae deletion strains, locus YLR058C, strain SHM2, stronger effect = lower value 1.02 | S. cerevisiae deletion strains, locus YLR102C, strain apc9, stronger effect = lower value 0.992 | S. cerevisiae deletion strains, locus YLR221C, strain rsa3, stronger effect = lower value 1.01 | S. cerevisiae deletion strains, locus YLR258W, strain gsy2, stronger effect = lower value 1.01 | S. cerevisiae deletion strains, locus YLR262C, strain YPT6 (second series), stronger effect = lower value 0.985 | S. cerevisiae deletion strains, locus YLR262C, strain YPT6, stronger effect = lower value 0.999 | S. cerevisiae deletion strains, locus YLR268W, strain sec22, stronger effect = lower value 1 | S. cerevisiae deletion strains, locus YLR320W, strain mms22, stronger effect = lower value 0.99 | S. cerevisiae deletion strains, locus YLR330W, strain CHS5, stronger effect = lower value 1.02 | S. cerevisiae deletion strains, locus YLR342W, strain FKS1 (second series), stronger effect = lower value 1.04 | S. cerevisiae deletion strains, locus YLR342W, strain FKS1, stronger effect = lower value 1.01 | S. cerevisiae deletion strains, locus YLR357W, strain rsc2, stronger effect = lower value 1.03 | S. cerevisiae deletion strains, locus YLR370C, strain arc18, stronger effect = lower value 1.01 | S. cerevisiae deletion strains, locus YLR371W, strain rom2, stronger effect = lower value 0.995 | S. cerevisiae deletion strains, locus YLR384C, strain iki3, stronger effect = lower value 1 | S. cerevisiae deletion strains, locus YLR418C, strain cdc73, stronger effect = lower value 0.984 | S. cerevisiae deletion strains, locus YML016C, strain PPZ1, stronger effect = lower value 1.03 | S. cerevisiae deletion strains, locus YML032C, strain rad52, stronger effect = lower value 0.992 | S. cerevisiae deletion strains, locus YML120C, strain ndi1, stronger effect = lower value 0.997 | S. cerevisiae deletion strains, locus YML124C, strain tub3, stronger effect = lower value 1 | S. cerevisiae deletion strains, locus YMR058W, strain fet3, stronger effect = lower value 1.01 | S. cerevisiae deletion strains, locus YMR078C, strain ctf18, stronger effect = lower value 0.991 | S. cerevisiae deletion strains, locus YMR125W, strain sto1, stronger effect = lower value 1.01 | S. cerevisiae deletion strains, locus YMR129W, stronger effect = lower value 1.01 | S. cerevisiae deletion strains, locus YMR205C, strain PFK2, stronger effect = lower value 0.977 | S. cerevisiae deletion strains, locus YMR223W, strain ubp8, stronger effect = lower value 0.991 | S. cerevisiae deletion strains, locus YMR231W, strain pep5, stronger effect = lower value 1.01 | S. cerevisiae deletion strains, locus YMR263W, strain SAP30, stronger effect = lower value 1.02 | S. cerevisiae deletion strains, locus YMR307W, strain GAS1, stronger effect = lower value 0.918 | S. cerevisiae deletion strains, locus YNL067W, strain RPL9B, stronger effect = lower value 1.01 | S. cerevisiae deletion strains, locus YNL071W, strain lat1, stronger effect = lower value 1.02 | S. cerevisiae deletion strains, locus YNL128W, strain TEP1, stronger effect = lower value 1.02 | S. cerevisiae deletion strains, locus YNL153C, strain GIM3, stronger effect = lower value 1.02 | S. cerevisiae deletion strains, locus YNL209W, strain ssb2, stronger effect = lower value 1 | S. cerevisiae deletion strains, locus YNL233W, strain BNI4, stronger effect = lower value 1.01 | S. cerevisiae deletion strains, locus YNL248C, strain rpa49, stronger effect = lower value 1 | S. cerevisiae deletion strains, locus YNL250W, strain rad50, stronger effect = lower value 1 | S. cerevisiae deletion strains, locus YNL271C, strain bni1, stronger effect = lower value 0.997 | S. cerevisiae deletion strains, locus YNL298W, strain CLA4, stronger effect = lower value 1.02 | S. cerevisiae deletion strains, locus YNL307C, strain MCK1, stronger effect = lower value 0.963 | S. cerevisiae deletion strains, locus YNL322C, strain KRE1 (second series), stronger effect = lower value 1.01 | S. cerevisiae deletion strains, locus YNL322C, strain KRE1, stronger effect = lower value 1.02 | S. cerevisiae deletion strains, locus YNR049C, strain mso1, stronger effect = lower value 1.01 | S. cerevisiae deletion strains, locus YNR052C, strain pop2, stronger effect = lower value 0.991 | S. cerevisiae deletion strains, locus YOL006C, strain TOP1, stronger effect = lower value 1.02 | S. cerevisiae deletion strains, locus YOL012C, strain htz1 1.14 | S. cerevisiae deletion strains, locus YOL147C, strain pex11, stronger effect = lower value 1 | S. cerevisiae deletion strains, locus YOR001W, strain rrp6, stronger effect = lower value 1.01 | S. cerevisiae deletion strains, locus YOR061W, strain CKA2, stronger effect = lower value 1.01 | S. cerevisiae deletion strains, locus YOR069W, strain VPS5, stronger effect = lower value 1.01 | S. cerevisiae deletion strains, locus YOR070C, strain gyp1, stronger effect = lower value 1.01 | S. cerevisiae deletion strains, locus YOR080W, strain dia2, stronger effect = lower value 1.01 | S. cerevisiae deletion strains, locus YOR083W, strain WHI5, stronger effect = lower value 1.01 | S. cerevisiae deletion strains, locus YOR106W, strain vam3, stronger effect = lower value 0.988 | S. cerevisiae deletion strains, locus YOR136W, strain idh2, stronger effect = lower value 0.99 | S. cerevisiae deletion strains, locus YOR144C, strain elg1, stronger effect = lower value 1 | S. cerevisiae deletion strains, locus YOR184W, strain ser1, stronger effect = lower value 0.982 | S. cerevisiae deletion strains, locus YOR265W, strain rbl2, stronger effect = lower value 1.01 | S. cerevisiae deletion strains, locus YOR270C, strain vph1, stronger effect = lower value 1.01 | S. cerevisiae deletion strains, locus YOR290C, strain snf2, stronger effect = lower value 1 | S. cerevisiae deletion strains, locus YOR316C, strain cot1, stronger effect = lower value 1.01 | S. cerevisiae deletion strains, locus YPL051W, strain arl3, stronger effect = lower value 1 | S. cerevisiae deletion strains, locus YPL055C, strain LGE1, stronger effect = lower value 0.989 | S. cerevisiae deletion strains, locus YPL078C, strain atp4, stronger effect = lower value 1.01 | S. cerevisiae deletion strains, locus YPL106C, strain sse1, stronger effect = lower value 1.03 | S. cerevisiae deletion strains, locus YPL240C, strain hsp82, stronger effect = lower value 0.999 | S. cerevisiae deletion strains, locus YPL241C, strain CIN2, stronger effect = lower value 1.02 | S. cerevisiae deletion strains, locus YPR119W, strain clb2, stronger effect = lower value 0.998 | S. cerevisiae deletion strains, locus YPR141C, strain kar3, stronger effect = lower value 1.01 | S. cerevisiae deletion strains, locus YPR163C, strain tif3, stronger effect = lower value 0.998 | S. cerevisiae deletion strains, locus YPR167C, strain met16, stronger effect = lower value 0.997 | S. cerevisiae deletion strains, strain wtn01, stronger effect = lower value 0.997 | S. cerevisiae strains, strain wild type, stronger effect = lower value 1.01
